# Experimental data from ChEMBL document CHEMBL1201862, “PubChem BioAssay data set” (2004).
# In all, about 410,000 compounds went through this assay and about 5,100 (1.2%) were called active. Another 8% or so got no clear call; they are omitted. The calls are words filed in the database; no cut-off is given here. Many of the other results were omitted from the sample, so actives are more common in it than they were.
# Assay: High Throughput Screening for Foot and Mouth Disease Virus Antivirals.
# Type: functional
# Conditions: read-out: Potency
row,Structure (SMILES),AC50
1,CN(C)CCNC(=O)C1CCN(Cc2cc3ccccc3n2Cc2ccccc2)CC1,398 µM (active)
